Consider seven molecules from PubChem BioAssay (NCI).

Molecules are shown by their SMILES. Several values for one entry are separate records, joined by “and”; a condition that tells them apart may be missing. Equal entries are not always repeated. The panel holds about 83,000 compounds, 20% with a hit somewhere; the sample as a whole holds those more often.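 Single-concentration screen, 48 h exposure, 96-well plates. Endpoint: percent growth. Below 10 = active.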 Values without a mark were called inactive. Activity calls are given as the source filed them.

What all share (experiment): NCI-60 one-dose screen, 48 h (100 = growth as untreated, 0 = no growth, -100 = all killed)
The test system of one experiment is NCI-H23 lung. To be noted: 10 µM.
For another experiment, the system named is NCI-H226 lung. The note with it: 10 µM.
In another experiment the test system is NCI-H322M lung. The note with it: 10 µM.
Another experiment deals with HOP-62 NSCLC. The note with it: 10 µM.
Another experiment concerns NCI-H460 lung. The note with it: 10 µM.
Another experiment deals with HOP-92 NSCLC. The note with it: 10 µM.
In the next experiment the test system is NCI-H522 lung. To be noted: 10 µM unless noted.
Another experiment concerns A549/ATCC NSCLC. The note with it: 10 µM.
In a further experiment the test system is 786-0 renal. To be noted: 10 µM.
In the next experiment the test system is COLO 205 colon. The note with it: 10 µM.
Another experiment relates to DU-145 prostate. The note with it: 10 µM unless noted.
For another experiment, the system named is K-562 leukemia. The note with it: 10 µM.
A further experiment relates to MALME-3M melanoma. The note with it: 10 µM.
The test system of a further experiment is MDA-MB-231 breast. To be noted: 10 µM.
Another experiment deals with RXF 393 renal. The note with it: 10 µM unless noted.
For another experiment, the system named is SF-268 CNS. The note with it: 10 µM.
Another experiment deals with SF-295 CNS. The note with it: 10 µM.
Another experiment relates to SF-539 CNS. The note with it: 10 µM.
Another experiment has as its system UACC-257 melanoma. To be noted: 10 µM.
The test system of another experiment is M14 melanoma. The note with it: 10 µM.

On to `Clc1ccc(/C=C/c2ccccn2)c(Cl)c1`, for which the growth in the experiment with NCI-H23 lung is 93.7%; with NCI-H226 lung, 97.1%; in the experiment on NCI-H322M lung it was 85.5%; with HOP-62 NSCLC, 96.2%; with NCI-H460 lung, 95.2%; in the experiment with HOP-92 NSCLC, 84%. Further, the growth was 81.2% in the experiment on NCI-H522 lung; 90% with A549/ATCC NSCLC; 105% with 786-0 renal; 94.7% with COLO 205 colon; 116% in the experiment with DU-145 prostate; 93.6% in the experiment with K-562 leukemia. For the same molecule, the growth is 102% in the experiment with MALME-3M melanoma; 85.5% in the experiment on MDA-MB-231 breast; 108% with RXF 393 renal; 99% in the experiment with SF-268 CNS; 94.5% in the experiment with SF-295 CNS; 89.3% in the experiment on SF-539 CNS. For the same molecule, the figures for the growth in the experiment with UACC-257 melanoma and with M14 melanoma were 99.7% and 106%, respectively.

As to `COC(=O)C1=COC(C)C2C[n+]3ccc4c([nH]c5ccccc54)c3CC12` (stereo not given), the growth in the experiment with NCI-H23 lung is 103% and 88.6%; with NCI-H226 lung, 87.1% and 71.2%; in the experiment on NCI-H322M lung, 107% and 95.9%; with HOP-62 NSCLC, 94.7% and 88.3%; in the experiment with NCI-H460 lung, 113% and 95.1%; in the experiment with HOP-92 NSCLC, 92.2% and 75.9%. The growth was 99.2% and 76.1% in the experiment on NCI-H522 lung; 103% and 76.7% in the experiment on A549/ATCC NSCLC; 102% and 107% in the experiment with 786-0 renal; 106% and 99.7% in the experiment with COLO 205 colon; 112% and 108% in the experiment with DU-145 prostate; 93.7% and 85.2% in the experiment with K-562 leukemia. Further, the growth was 105% and 93.8% with MALME-3M melanoma; 101% and 73.2% in the experiment with MDA-MB-231 breast; 112% in the experiment with RXF 393 renal; 99.1% and 96.2% in the experiment on SF-268 CNS; 102% and 90.8% in the experiment on SF-295 CNS; 105% in the experiment with SF-539 CNS. Moreover, the growth is 106% and 95.1% with UACC-257 melanoma; 107% and 94% in the experiment on M14 melanoma.

Consider `O=C(Nc1ccc(C(=O)O)c(O)c1)c1ccccc1`, for which the growth with NCI-H23 lung is 104% and 97.9%; in the experiment on NCI-H226 lung it was 101%; with NCI-H322M lung, 100% and 97.7%; with HOP-62 NSCLC, 95.3% and 91.7%; in the experiment on NCI-H460 lung, 109%; in the experiment on HOP-92 NSCLC, 81.4% and 103%. Moreover, the growth is 93.3% and 89.8% with NCI-H522 lung; 101% and 95.6% in the experiment with A549/ATCC NSCLC; 109% and 97% in the experiment on 786-0 renal; 102% and 130% in the experiment with COLO 205 colon; 108% and 126% in the experiment with DU-145 prostate; 101% and 102% in the experiment with K-562 leukemia. Also, the growth with MALME-3M melanoma is 88.5% and 92.3%; in the experiment with MDA-MB-231 breast it was 98.5% and 104%; in the experiment on RXF 393 renal, 112% and 107%; with SF-268 CNS, 108% and 121%; in the experiment on SF-295 CNS, 106% and 95.1%; in the experiment on SF-539 CNS it was 98% and 104%. Also, the growth in the experiment with UACC-257 melanoma is 98.5% and 94.3%; in the experiment on M14 melanoma it was 106% and 99.6%.

As for `O=C1C=CC(=CC=C2C=CN(CCCCCCCCCCCO)C=C2)C=C1`, the growth was 20% with NCI-H23 lung; 59.6% in the experiment on NCI-H226 lung; 92.4% with NCI-H322M lung; 44.5% with HOP-62 NSCLC; 17.5% in the experiment with NCI-H460 lung; 24% in the experiment on HOP-92 NSCLC. In addition, the growth in the experiment with NCI-H522 lung is 18.2%; in the experiment on A549/ATCC NSCLC, 46.3%; in the experiment with 786-0 renal, 67.2%; with COLO 205 colon, -42.6% (active); in the experiment on DU-145 prostate, 44.3%; in the experiment with K-562 leukemia, 24.7%. The growth with MALME-3M melanoma is 41.6%; in the experiment with RXF 393 renal it was 69.2%; in the experiment with SF-295 CNS it was 45.3%; with SF-539 CNS, 41.4%; with UACC-257 melanoma, 4% (active); in the experiment on M14 melanoma, 45.4%.

Turning to `CO[C@H](C(=O)[C@@H](O)[C@@H](C)O)[C@@H]1Cc2cc3cc(OC4CC(OC5CC(O)C(O)C(C)O5)C(O)C(C)O4)c(C)c(O)c3c(O)c2C(=O)[C@H]1OC1CC(OC2CC(OC3CC(C)(O)C(O)C(C)O3)C(O)C(C)O2)C(O)C(C)O1` (stereo not given in full), the growth in the experiment on NCI-H23 lung is -28.9% (active); in the experiment on NCI-H226 lung, 10.8%; in the experiment with NCI-H322M lung, 5.87% (active); with HOP-62 NSCLC, 7.51% (active); in the experiment on NCI-H460 lung, 2.6% (active); in the experiment on HOP-92 NSCLC, -1.5% (active). Further, the growth with NCI-H522 lung is -44.7% (active); with A549/ATCC NSCLC, 2.67% (active); in the experiment on 786-0 renal, 2.93% (active); with COLO 205 colon it was -67.5% (active); in the experiment on DU-145 prostate it was 24.7%; in the experiment with K-562 leukemia, 6.76% (active). The growth in the experiment with MALME-3M melanoma is -54.6% (active); in the experiment with MDA-MB-231 breast, 14.6%; in the experiment with RXF 393 renal, 5.86% (active); with SF-268 CNS, 12.3%; in the experiment on SF-295 CNS it was 19.1%; in the experiment with SF-539 CNS, -20.2% (active). The growth in the experiment on UACC-257 melanoma was 4.4% (active); in the experiment on M14 melanoma it was -71.5% (active).

Regarding `Cc1cc(O)c(C(C)C)cc1Cl`, the growth in the experiment on NCI-H23 lung was 106%; with NCI-H226 lung it was 96.7%; with NCI-H322M lung, 96.9%; in the experiment on HOP-62 NSCLC it was 95.7%; with NCI-H460 lung it was 99.1%; in the experiment on HOP-92 NSCLC, 99.9%. The growth is 101% in the experiment with NCI-H522 lung; 101% in the experiment on 786-0 renal; 107% in the experiment with COLO 205 colon; 101% in the experiment with DU-145 prostate; 96.8% in the experiment on K-562 leukemia; 109% with MALME-3M melanoma. For the same molecule, the growth in the experiment on MDA-MB-231 breast is 104%; in the experiment on RXF 393 renal, 120%; with SF-268 CNS it was 99.3%; in the experiment on SF-295 CNS, 100%; in the experiment with SF-539 CNS, 105%; with M14 melanoma, 101%.

For `OC(CN1CCCC2CCCCC21)c1cc2ccccc2c2ccccc12` (stereo not given), the growth in the experiment on NCI-H23 lung is 12.6%; with NCI-H226 lung, 39.3%; in the experiment on NCI-H322M lung it was 49.4%; in the experiment with HOP-62 NSCLC, 11.2%; with NCI-H460 lung, 7.08% (active); in the experiment on HOP-92 NSCLC, 25.1%. The growth in the experiment on NCI-H522 lung is 80.1%; in the experiment with A549/ATCC NSCLC, 51.5%; in the experiment on 786-0 renal, -11.6% (active); with COLO 205 colon, -73.2% (active); in the experiment on DU-145 prostate, 40.3%; in the experiment on K-562 leukemia it was -14.4% (active). For the same molecule, the growth in the experiment with MALME-3M melanoma was 17.7%; in the experiment with MDA-MB-231 breast, -11.2% (active); in the experiment on SF-268 CNS, 45.7%; in the experiment with SF-295 CNS, -3.44% (active); with SF-539 CNS, 27.8%; in the experiment on UACC-257 melanoma, 22.7%. The growth with M14 melanoma was -69.8% (active).
